This passage reports Potency and outcome results from PubChem BioAssay (Tox21).

Test [1] in a line: qHTS assay to identify small molecule agonists of the sonic hedgehog signaling (Shh) pathway (AID 1259368).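 Note: NIH/3T3-derived 3T3Gli1-Luc cells carrying a stable Gli1-driven firefly luciferase reporter; series mostly up to about 92 µM; nearly all actives have a fitted effect of over 15% in size.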 The method in brief:
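Cells of a mouse NIH/3T3 clone stably expressing luciferase under the Gli1 transcriptional response element are exposed to test chemicals for 24 hr at 37 C. Pathway activation is detected as a rise in luminescence.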
(In qHTS, concentration-response curves come from the screen itself.)

The nature of test [2]: qHTS assay to identify small molecule antagonists of the sonic hedgehog signaling (Shh) pathway (AID 1259369). Note: nearly all actives have a fitted effect of over 45% in size. The method in brief: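 Cells are plated and held 4hr at 37 C, compounds (DMSO) are pinned in, conditioned medium is added to stimulate the pathway, and after 24hr luciferase reagent is added for 30min before luminescence is read.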
The nature of test [3]: qHTS assay to identify small molecule agonists of the androgen receptor (AR) signaling pathway in the presence of an antagonist - cell viability counter screen (AID 1259379; active = well fitted curve in the direction sought with a large enough effect in the repeat runs; an effect the other way counts as inactive or inconclusive;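 note: MDA-kb2 human breast cancer cells carrying an MMTV luciferase reporter; series mostly up to about 92 µM; nearly all actives have a fitted effect of over 25% in size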). The method in brief: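 Cytotoxicity is assessed by CellTiter-Fluor in MDA-kb2 cells carrying an MMTV-driven luciferase reporter. Cells receive 3.0uM nilutamide plus compounds at 15 concentrations and incubate 16 hr at 37C without CO2 before fluorescence reading.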

Test [4] in a line: qHTS assay to identify small molecule agonists of the estrogen receptor beta (ER-beta) signaling pathway - cell viability counter screen (AID 1259380; active = well fitted curve in the direction sought with a large enough effect in the repeat runs; an effect the other way counts as inactive or inconclusive; note: nearly all actives have a fitted effect of over 30% in size; note: potency is the fitted concentration of half-maximal effect). The method in brief: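 Cytotoxicity is measured in parallel with the reporter screen: after 16 hr compound exposure at 37C and a 2 hr LiveBLAzer step, CellTiter-Glo is added to the same ER-beta-UAS-bla HEK293T wells and luminescence read after 30 min.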

Test [5] in a line: qHTS assay to identify small molecule antagonists of the estrogen receptor beta (ER-beta) signaling pathway - cell viability counter screen (AID 1259382; active = well fitted curve in the direction sought with a large enough effect in the repeat runs; an effect the other way counts as inactive or inconclusive; note: series mostly up to about 92 µM; nearly all actives have a fitted effect of over 55% in size). The method in brief: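 Cytotoxicity counter screen multiplexed with the beta-lactamase antagonist assay: GripTite HEK293T ER-beta-bla cells were treated 16 hr with test chemicals in the presence of 1nM 17-beta-estradiol, and viability was measured by CellTiter-Glo.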

In test [6] the target is Estrogen receptor (Homo sapiens) (UniProt P03372). Kind of test: qHTS assay to identify small molecule agonists of the estrogen receptor alpha (ER-alpha) signaling pathway in the presence of an antagonist (AID 1259383). Note: top concentration of the series differs between compounds; nearly all actives have a fitted effect of over 15% in size. The method in brief: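 Agonist-mode confirmation in the presence of the ER antagonist ICI-182,780 at 10.0nM final. Breast-derived VM7Luc4E2 reporter cells were exposed to compounds for 22hr, and ERE-driven luciferase was quantified by luminescence.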
Chain of Estrogen receptor (Homo sapiens) (P03372 whole entry, looked up): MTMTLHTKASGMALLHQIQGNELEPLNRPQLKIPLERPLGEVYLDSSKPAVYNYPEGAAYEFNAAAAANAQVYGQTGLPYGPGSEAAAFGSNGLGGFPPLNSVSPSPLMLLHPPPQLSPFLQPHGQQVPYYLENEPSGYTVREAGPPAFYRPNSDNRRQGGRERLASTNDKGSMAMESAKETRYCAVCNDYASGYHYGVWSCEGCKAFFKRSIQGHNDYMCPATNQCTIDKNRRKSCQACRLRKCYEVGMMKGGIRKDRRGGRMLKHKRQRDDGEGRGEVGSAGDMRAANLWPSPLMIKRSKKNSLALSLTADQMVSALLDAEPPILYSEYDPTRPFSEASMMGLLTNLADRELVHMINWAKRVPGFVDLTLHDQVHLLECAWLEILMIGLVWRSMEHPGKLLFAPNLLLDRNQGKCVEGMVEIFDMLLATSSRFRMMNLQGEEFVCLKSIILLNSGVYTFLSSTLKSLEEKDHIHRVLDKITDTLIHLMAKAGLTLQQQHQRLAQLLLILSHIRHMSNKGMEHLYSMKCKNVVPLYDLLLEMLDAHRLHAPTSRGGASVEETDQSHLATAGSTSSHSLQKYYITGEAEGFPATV

Test [7] can be described thus: qHTS assay to identify small molecule agonists or antagonists of the thyroid stimulating hormone receptor (TSHR) signaling pathway - wild type cell line counter screen (AID 1259384). The method in brief:
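Wild-type Hek293 cells, 800/well, 18 h at 37C, then compound with Ro20-1724 for 30 min RT. cAMP by HTRF (cAMP-d2/anti-cAMP cryptate), 1 h RT, fluorescence read. 15 concentrations, triplicates.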

In test [8] the target is Thyrotropin receptor (Homo sapiens) (UniProt P16473). As to the kind of experiment: qHTS assay to identify small molecule antagonists of the thyroid stimulating hormone receptor (TSHR) signaling pathway (AID 1259385). Note: nearly all actives have a fitted effect of over 20% in size. In short, it runs like this: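 TSHR-HEK293 cells (800/well) plated 18 h, then compounds with Ro20-1724 and TSH at 1.5 ng/mL final, 30 min at room temperature. cAMP quantified by HTRF (cAMP-d2/anti-cAMP-cryptate, 1 h); 15 concentrations in triplicate.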
Chain of Thyrotropin receptor (Homo sapiens) (P16473 whole entry, looked up): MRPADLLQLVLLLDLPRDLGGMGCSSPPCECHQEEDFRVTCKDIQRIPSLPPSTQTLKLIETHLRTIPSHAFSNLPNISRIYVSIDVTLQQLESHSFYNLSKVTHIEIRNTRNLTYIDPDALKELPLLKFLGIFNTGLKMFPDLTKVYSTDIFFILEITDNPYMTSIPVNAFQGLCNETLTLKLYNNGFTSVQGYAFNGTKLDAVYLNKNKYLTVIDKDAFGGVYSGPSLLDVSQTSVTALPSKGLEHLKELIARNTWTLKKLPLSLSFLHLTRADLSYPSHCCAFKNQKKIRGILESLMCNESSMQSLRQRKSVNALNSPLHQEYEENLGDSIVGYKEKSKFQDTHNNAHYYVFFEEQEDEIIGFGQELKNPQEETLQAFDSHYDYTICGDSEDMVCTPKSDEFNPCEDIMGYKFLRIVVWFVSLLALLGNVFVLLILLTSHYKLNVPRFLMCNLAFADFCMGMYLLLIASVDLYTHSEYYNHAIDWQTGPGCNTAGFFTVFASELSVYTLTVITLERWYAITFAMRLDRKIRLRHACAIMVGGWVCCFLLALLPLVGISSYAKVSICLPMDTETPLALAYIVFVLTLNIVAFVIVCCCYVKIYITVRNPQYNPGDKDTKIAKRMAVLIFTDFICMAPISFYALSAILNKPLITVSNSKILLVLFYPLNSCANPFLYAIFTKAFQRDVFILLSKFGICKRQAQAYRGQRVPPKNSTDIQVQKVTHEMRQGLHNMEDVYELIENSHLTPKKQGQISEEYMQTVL

A short description of test [9]: qHTS assay to identify small molecule agonists of the estrogen receptor alpha (ER-alpha) signaling pathway in the presence of an antagonist - cell viability counter screen (AID 1259386; active = well fitted curve in the direction sought with a large enough effect in the repeat runs; an effect the other way counts as inactive or inconclusive;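 note: series mostly up to about 92 µM; cells exposed to compounds for 22 h at 37 °C before the viability read; nearly all actives have a fitted effect of over 30% in size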). The method in brief:
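Cytotoxicity was measured in parallel with the ERE-luciferase agonist screen, in the same wells. The cells were VM7Luc4E2, which endogenously express ER-alpha, and treatment was with compounds plus 10.0nM ICI-182,780 for 22hr.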

For test [10], the target named is Progesterone receptor (Homo sapiens) (UniProt P06401). Kind of test: qHTS assay to identify small molecule agonists of the progesterone receptor (PR) signaling pathway (AID 1346784). Note: nearly all actives have a fitted effect of over 30% in size. The method in brief:
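HEK 293T PR-UAS-bla reporter cells, 2% charcoal-stripped FBS; 6 hr settle at 37C/5% CO2, compound (DMSO) 16 hr, LiveBLAzer B/G FRET substrate 2 hr RT, fluorescence intensity read.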

Test [11] has the same target. Kind of test: qHTS assay to identify small molecule antagonists of the progesterone receptor (PR) signaling pathway (AID 1346795; active = well fitted inhibition curve with a large enough effect in the signal ratio in the repeat runs, not every such curve was filed as active; the % refers to the signal ratio). The method in brief: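 Beta-lactamase reporter, HEK293T PR-UAS-bla line; 2% charcoal-stripped FBS; 6 hr pre-incubation, 37C/5% CO2. Compound + R5020 1 nM final, 16 hr. LiveBLAzer B/G FRET substrate, 2 hr RT; fluorescence intensity read.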

Test [12] in a line: qHTS assay to identify small molecule antagonists of the progesterone receptor (PR) signaling pathway - cell viability counter screen (AID 1346798; active = well fitted curve in the direction sought with a large enough effect in the repeat runs; an effect the other way counts as inactive or inconclusive; note: series mostly up to about 92 µM; nearly all actives have a fitted effect of over 50% in size). The method in brief:
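Luminescence readout (CellTiter-Glo, 30 min, RT) of viability in PR-UAS-bla HEK293T cells exposed to compound and R5020 agonist for 16 hr at 37C, 5% CO2; run in the same wells as the beta-lactamase reporter read.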

Test [13] in a line: qHTS assay to identify small molecule agonists of the progesterone receptor (PR) signaling pathway - cell viability counter screen (AID 1346799). Note: nearly all actives have a fitted effect of over 45% in size. The method in brief:
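HEK293T PR-UAS-bla, 3,000 cells/well, 2% charcoal-stripped FBS; 6 h settle, compound 16 h at 37C/5% CO2; LiveBLAzer 2 h RT, then CellTiter-Glo 30 min RT, luminescence read.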

Test [14] can be described thus: qHTS assay to identify small molecule antagonists of the TGF-beta/Smad signaling pathway - cell viability counter screen (AID 1346824; active = well fitted curve in the direction sought with a large enough effect in the repeat runs; an effect the other way counts as inactive or inconclusive; note: nearly all actives have a fitted effect of over 50% in size). The method in brief: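 SBE-bla HEK 293T cells, incubated overnight, then compound plus 0.25 ng/mL TGF-beta1 (stock added) for 5 hr at 37 C. Viability was read in the same wells by CellTiter-Glo luminescence after 30 min at room temperature.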

A short description of test [15]: qHTS assay to identify small molecule agonists of the TGF-beta/Smad signaling pathway - cell viability counter screen (AID 1346829; active = well fitted curve in the direction sought with a large enough effect in the repeat runs; an effect the other way counts as inactive or inconclusive; note: top concentration of the series differs between compounds; nearly all actives have a fitted effect of over 45% in size). In short, it runs like this: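 Compound-treated SBE-bla HEK 293T cells (5 hr, 37 C) were assessed for viability with CellTiter-Glo in parallel with the reporter read.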
Test [16] in a line: qHTS assay to identify small molecule agonists of the TGF-beta/Smad signaling pathway (AID 1346859; active = well fitted activation curve with a large enough effect in the signal ratio in the repeat runs, not every such curve was filed as active; the % refers to the signal ratio; note: series mostly up to about 77 µM). In short, it runs like this:
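Read-out: fluorescence at 460 and 530 nm (405 nm excitation) after a 2 hr room-temperature incubation with beta-lactamase FRET substrate. SBE-bla HEK 293T cells had been treated with test compounds for 5 hr at 37 C.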

Test [17] concerns the target Thyrotropin-releasing hormone receptor (Homo sapiens) (UniProt P34981). Kind of test: qHTS assay to identify small molecule antagonists of the thyrotropin-releasing hormone receptor (TRHR) signaling pathway (AID 1346877; active = well fitted inhibition curve with a large enough effect in the repeat runs, not every such curve was filed as active; note: series mostly up to about 51 µM). In short, it runs like this: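 Antagonism is measured as suppression of the calcium response to 1 nM TRH in TRHR-HEK293 cells that have been dye-loaded for 2 h at 37 °C after overnight plating. Each compound is tested at 15 concentrations in triplicate.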

Test [18] deals with Estrogen receptor beta (Homo sapiens) (UniProt Q92731). As to the kind of experiment: qHTS assay to identify small molecule antagonists of the estrogen receptor beta (ER-beta) signaling pathway (AID 1259378; active = well fitted inhibition curve with a large enough effect in the signal ratio in the repeat runs, not every such curve was filed as active; the % refers to the signal ratio). In short, it runs like this: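 ER-beta-UAS-bla HEK293T cells in 2% charcoal-stripped FBS medium treated with compound plus 1nM final 17-beta-estradiol for 16 hr at 37C. Beta-lactamase reporter read by FRET substrate fluorescence after 2 hours at room temperature.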
Chain of Estrogen receptor beta (Homo sapiens) (Q92731 whole entry, looked up): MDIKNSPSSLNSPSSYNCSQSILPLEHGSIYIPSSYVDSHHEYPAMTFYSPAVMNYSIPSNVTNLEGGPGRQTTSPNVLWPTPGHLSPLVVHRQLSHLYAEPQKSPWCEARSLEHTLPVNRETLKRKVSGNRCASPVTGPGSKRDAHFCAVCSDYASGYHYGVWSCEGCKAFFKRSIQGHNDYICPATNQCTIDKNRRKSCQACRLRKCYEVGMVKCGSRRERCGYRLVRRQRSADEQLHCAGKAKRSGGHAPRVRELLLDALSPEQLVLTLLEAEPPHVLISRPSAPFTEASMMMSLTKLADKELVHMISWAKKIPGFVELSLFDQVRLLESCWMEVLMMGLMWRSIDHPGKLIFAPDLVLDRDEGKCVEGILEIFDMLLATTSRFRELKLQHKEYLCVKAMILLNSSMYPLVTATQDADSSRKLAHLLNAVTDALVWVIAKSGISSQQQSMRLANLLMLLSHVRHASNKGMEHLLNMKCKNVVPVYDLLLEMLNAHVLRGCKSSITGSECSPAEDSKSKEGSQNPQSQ

For test [19] the target is unchanged. Kind of test: qHTS assay to identify small molecule agonists of the estrogen receptor beta (ER-beta) signaling pathway (AID 1259377; active = well fitted activation curve with a large enough effect in the signal ratio in the repeat runs, not every such curve was filed as active; the % refers to the signal ratio). The method in brief: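 Beta-lactamase reporter readout: fluorescence of LiveBLAzer B/G FRET substrate after 2 h at room temperature, following 16 h compound treatment of ER-beta-UAS-bla HEK293T cells at 37C in 2% charcoal-stripped FBS medium.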

For test [20], the target named is Androgen receptor (Homo sapiens) (UniProt P10275). Kind of test: qHTS assay to identify small molecule agonists of the androgen receptor (AR) signaling pathway in the presence of an antagonist (AID 1259381). Note: nearly all actives have a fitted effect of over 15% in size. The method in brief:
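Agonist-mode confirmation screen: human MDA-kb2 cells stably expressing luciferase under an MMTV promoter bearing AR and GR response elements, co-treated with 3.0uM nilutamide (final). Luminescence measured after 16hr compound incubation.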

A number with no mark means an inactive call. Results filed as inconclusive are left out. Active and inactive are the calls of the source. Unless noted, calls come from the whole dose curve.

Chain of Progesterone receptor (Homo sapiens) (P06401 whole entry, looked up): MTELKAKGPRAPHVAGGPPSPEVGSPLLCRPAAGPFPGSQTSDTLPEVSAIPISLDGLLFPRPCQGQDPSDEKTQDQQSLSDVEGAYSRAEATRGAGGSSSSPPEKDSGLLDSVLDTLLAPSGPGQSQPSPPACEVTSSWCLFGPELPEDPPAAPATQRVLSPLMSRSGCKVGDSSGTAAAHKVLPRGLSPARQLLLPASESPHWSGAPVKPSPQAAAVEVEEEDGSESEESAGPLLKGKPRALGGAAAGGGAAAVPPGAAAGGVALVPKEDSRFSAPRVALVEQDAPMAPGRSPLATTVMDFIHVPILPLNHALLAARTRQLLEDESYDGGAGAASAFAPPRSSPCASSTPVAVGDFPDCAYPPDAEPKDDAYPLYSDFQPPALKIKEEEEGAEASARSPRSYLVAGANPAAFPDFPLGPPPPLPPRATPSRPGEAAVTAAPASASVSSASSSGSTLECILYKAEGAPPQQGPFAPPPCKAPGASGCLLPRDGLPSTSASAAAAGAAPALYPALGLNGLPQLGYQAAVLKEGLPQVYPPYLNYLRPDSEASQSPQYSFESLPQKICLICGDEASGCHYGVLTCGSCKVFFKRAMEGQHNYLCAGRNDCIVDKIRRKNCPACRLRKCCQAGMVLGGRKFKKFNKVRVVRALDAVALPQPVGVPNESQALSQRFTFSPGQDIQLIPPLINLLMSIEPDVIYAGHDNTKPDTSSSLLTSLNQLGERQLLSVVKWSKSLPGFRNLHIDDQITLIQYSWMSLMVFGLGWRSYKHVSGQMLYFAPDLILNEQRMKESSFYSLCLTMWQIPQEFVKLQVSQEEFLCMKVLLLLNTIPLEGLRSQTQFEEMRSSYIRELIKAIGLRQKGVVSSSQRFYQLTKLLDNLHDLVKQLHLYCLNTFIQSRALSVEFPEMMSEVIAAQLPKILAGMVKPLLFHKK
Chain of Thyrotropin-releasing hormone receptor (Homo sapiens) (P34981 whole entry, looked up): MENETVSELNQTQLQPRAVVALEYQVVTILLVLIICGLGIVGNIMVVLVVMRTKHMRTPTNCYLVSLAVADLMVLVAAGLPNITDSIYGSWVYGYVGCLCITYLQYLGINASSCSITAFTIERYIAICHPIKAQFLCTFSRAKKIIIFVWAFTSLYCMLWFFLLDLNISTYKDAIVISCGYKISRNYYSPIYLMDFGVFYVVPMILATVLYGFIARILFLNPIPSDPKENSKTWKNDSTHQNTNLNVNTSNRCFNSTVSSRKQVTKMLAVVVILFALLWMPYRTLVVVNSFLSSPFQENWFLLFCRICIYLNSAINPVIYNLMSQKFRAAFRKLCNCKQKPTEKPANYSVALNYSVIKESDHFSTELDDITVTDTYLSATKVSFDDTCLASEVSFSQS
Chain of Androgen receptor (Homo sapiens) (P10275 whole entry, looked up): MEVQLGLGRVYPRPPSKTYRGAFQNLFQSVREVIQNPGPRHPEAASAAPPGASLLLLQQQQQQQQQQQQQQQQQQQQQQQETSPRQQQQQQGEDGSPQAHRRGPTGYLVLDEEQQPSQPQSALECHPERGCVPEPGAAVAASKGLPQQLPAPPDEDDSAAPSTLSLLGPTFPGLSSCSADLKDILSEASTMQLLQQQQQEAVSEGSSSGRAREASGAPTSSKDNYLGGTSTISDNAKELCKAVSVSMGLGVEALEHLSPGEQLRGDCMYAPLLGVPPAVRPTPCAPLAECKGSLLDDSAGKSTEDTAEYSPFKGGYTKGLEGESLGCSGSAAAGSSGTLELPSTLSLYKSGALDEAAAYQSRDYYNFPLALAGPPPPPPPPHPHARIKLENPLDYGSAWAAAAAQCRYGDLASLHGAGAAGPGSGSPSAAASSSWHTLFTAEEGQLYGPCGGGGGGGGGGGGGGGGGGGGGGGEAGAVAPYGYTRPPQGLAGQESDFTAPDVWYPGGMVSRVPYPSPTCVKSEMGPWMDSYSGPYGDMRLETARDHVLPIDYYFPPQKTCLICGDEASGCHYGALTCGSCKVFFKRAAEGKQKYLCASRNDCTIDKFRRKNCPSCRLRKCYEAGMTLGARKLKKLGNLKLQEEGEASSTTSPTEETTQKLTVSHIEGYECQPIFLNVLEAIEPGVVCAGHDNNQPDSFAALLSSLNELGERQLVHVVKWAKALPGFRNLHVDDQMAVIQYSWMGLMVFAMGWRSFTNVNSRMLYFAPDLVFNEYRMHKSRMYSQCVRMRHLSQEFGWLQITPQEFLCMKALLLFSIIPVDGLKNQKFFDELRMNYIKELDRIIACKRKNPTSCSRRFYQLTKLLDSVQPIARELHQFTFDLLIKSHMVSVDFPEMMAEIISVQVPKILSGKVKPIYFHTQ

As for `CC(N)CN` (configuration not stated), the Potency entry in test [1], in test [2], in test [3], in test [4], in test [5] and in test [6] was “inactive” in each case. Also, the Potency result in [8], in test [9], in [10], in [11], in test [12] and in test [13] was “inactive” in each case. Also, the result in test [7], in test [14], in test [15], in test [16] and in test [17] was inactive.
As for `COC(=O)[C@@H]1CC2=CC(=O)CC[C@]2(C)[C@@]23O[C@@H]2C[C@@]2(C)[C@@H](CC[C@@]24CCC(=O)O4)[C@H]13`, the Potency result in test [1], in test [2], in test [3], in test [4], in [5] and in [6] was “inactive” throughout. For the same compound, the Potency entry in test [8], in test [9], in test [10], in [12] and in test [13] was “inactive” throughout. Further, the call in test [7], in test [14], in [15], in test [16] and in test [17] was inactive.
On to `CC(Cl)C(Cl)Cl` (configuration not stated), for which the Potency entry in test [1], in test [2], in test [3], in test [4], in test [5] and in [6] was “inactive” each time. For the same compound, the Potency result in test [8], in [9] and in [10] was “inactive” in each case. Besides, the compound was classed as inactive in [7], in [14], in [15], in test [16] and in test [17].
Consider `CC[C@H](NC(=O)c1cc(F)ccc1NS(=O)(=O)c1cccc2cccnc12)c1ccccc1`, for which the Potency result in [1], in test [2], in test [18], in test [3], in [6] and in [8] was “inactive” throughout. For the same compound, the Potency result in test [9] and in [13] was “inactive” in each case. In addition, the Potency in [4] was 18.3 µM (active). Moreover, the result in test [14], in [15], in [16] and in test [17] was inactive.
As to `CC1CC(=O)NN=C1c1ccc(NCC(C)(C)NCC(O)COc2cc(Cl)ccc2C#N)cc1` (configuration not stated), the Potency entry in [1], in test [19], in [18], in [3], in test [5] and in test [6] was “inactive” throughout. In addition, the Potency result in test [8], in test [10], in test [11], in [12] and in test [13] was “inactive” throughout. In addition, the call in test [7], in test [15], in [16] and in test [17] was inactive.
Consider `CCc1cccc(N(C)C(N)=Nc2cccc3ccccc23)c1`, for which the Potency entry in test [1], in test [19], in test [18], in test [3], in test [20] and in [5] was “inactive” each time. Also, the Potency entry in test [9], in [10], in test [11], in test [12] and in test [13] was “inactive” in each case. In [4], the Potency is 2.66 µM (active). Moreover, the compound was called inactive in test [7], in [14], in test [15] and in test [16].
With `Brc1cc(-c2ccc(Br)c(Br)c2Br)cc(Br)c1Br`, the Potency result in test [1], in test [19], in test [18], in test [3], in test [5] and in test [6] was “inactive” each time. Also, the Potency entry in test [8], in test [9], in test [10], in [12] and in test [13] was “inactive” throughout. The result in [7], in [15], in [16] and in test [17] was inactive.
Consider `CC(=O)N(c1onc(C)c1C)S(=O)(=O)c1ccc(N)cc1`, for which the Potency entry in test [1], in test [19], in [18], in test [3], in test [4] and in test [5] was “inactive” throughout. The Potency result in test [6], in test [8], in [9], in [10], in [11] and in test [12] was “inactive” in each case. The Potency entry in [13] is “inactive”. In addition, the compound was called inactive in test [7], in test [15] and in test [16].
